A selection: hits, their analogues and other compounds. The true share with any hit is near 27%.
Cav32 inh: blocks human Cav3.2 T-type calcium channel | Cav3.2-expressing cells, Fluo-4 calcium fluorescence FDSS; active compounds read low | B-score at 10 µM | actives 4% (n = 100,000);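 active = single-dose well whose peak fluorescence ratio is a statistical outlier from its plate by either plate-standardised score or position-corrected B-score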
CYP2C19 act: cytochrome P450 2C19 (human) activation | P33261 | recombinant CYP2C19, luciferin-H EGE luminescence; active compounds read high; 0 = fully inhibited enzyme, 1 = untreated enzyme | activation factor at 5 µM | 96,000 tested, under 10 active | AID 1025;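 active = activation factor of at least 2 at 5 µM in the primary screen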;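 also: 0 = wells with 2.5 mM tranylcypromine and 1 = vehicle-only wells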
CYP2C19 inhib: inhibitors of human CYP2C19 | CYP2C19 Supersomes, luciferin-H EGE luminescence, 30 min | inhibition, % at 5 µM | actives 21% (n = 96,000) | P33261;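 active = CYP2C19 inhibition above a set limit at 5 µM in the primary screen, cut at about 50% in these data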;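 also: plate controls were negative control wells for no effect and 2.5 mM tranylcypromine positive control for full effect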
CYP2C9 inh: blocks human cytochrome P450 2C9 | P11712 | CYP2C9 Supersomes, luciferin-H conversion, luminescence | inhibition, % at 5 µM | actives 20% (n = 96,000) | AID 777;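 active = blocking of liver enzyme CYP2C9 beyond about 50% at 5 µM, limit read from the data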
CYP2C9 act: increases human cytochrome P450 2C9 activity. P11712. recombinant CYP2C9, luciferin-H conversion, luminescence; active compounds read high; factor 1 = untreated enzyme, 0 = blocked. activation factor at 5 µM. actives 1.4% (n = 96,000). AID 1024;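 active = activation factor of 2 or more for CYP2C9 at a 5 µM dose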;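 also: 0 = sulfaphenazole-blocked wells and 1 = vehicle-only wells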
Active calls of the source: *; . = no result shown.

SMILES	Cav32 inh	CYP2C19 act	CYP2C19 inhib	CYP2C9 inh	CYP2C9 act
Cc1ccccc1Cn1c(=O)n(CCC(=O)NCc2ccc3c(c2)OCO3)c(=O)c2ccccc21	0.29	0.7	32	34	0.7
CCc1nnc(NS(=O)(=O)c2ccc(N/C=C\C(=O)c3ccc(C)cc3)cc2)s1	-0.13	0.9	10	88*	0.1
N#C/C(=C\c1ccc(Cl)cc1)c1n[nH]c(Cn2cncn2)n1	1.3	0.7	30	68*	0.3
COc1ccc(CN(C(=O)c2snc(C(N)=O)c2N)C(C(=O)NC(C)(C)C)c2ccco2)cc1 (stereo not drawn)	-0.67	0.6	36	25	0.7
COC(=O)c1cccc(C(=O)Nc2ccc(C)cc2Br)n1	.	0.8	22	54*	0.5
S=C(NCc1ccccc1)NCC1COc2ccccc2O1 (stereo not drawn)	-4.5*	0.1	93*	81*	0.2
O=C(NCC1CCCO1)c1ccc(CS(=O)(=O)c2ccc(Cl)cc2)o1 (stereo not drawn)	0.58	0.9	14	25	0.8
COc1cc(NC(=O)COc2cccc(OC)c2)cc(OC)c1	-0.42	0.1	88*	-4	1
N/C(COc1ccc(C(=O)O)cc1)=N\O	-0.072	1.2	-18	-15	1.1
O=C(Nc1ccccc1Cl)C1CCN(Cc2cnn(-c3ccccc3)c2-n2cccc2)CC1	-8.3*	0.8	18	23	0.8
COC(=O)/C=C/c1cc(F)ccc1S(=O)(=O)NC(C)(C)C	0.047	.	.	.	.
COc1ccc(CCNC(=O)C(=O)NCc2ccc(C(C)C)cc2)cc1OC	-7.3*	0.7	30	11	0.9
COC(C[C@@H]1O[C@H]1C(=O)[C@@H](C)OCc1ccccc1)OC	0.72	.	.	.	.
C=CCSC1=C(C#N)C(c2ccccc2)CC(=O)N1 (stereo not drawn)	0.5	0.2	80*	65*	0.3
Cc1ccccc1-c1nnc(-c2ccc(Cl)cc2)o1	0.22	0.9	15	9	0.9
S=C(NCCSCc1ccc(Cl)cc1)Nc1ccccc1	.	0.5	51*	52*	0.5
Cc1c(C(=O)N2CCN(Cc3ccccc3)CC2)sc2ncnc(N3CCOCC3)c12	0.61	0.5	55*	32	0.7
N#Cc1cc2c(=O)n3ccccc3nc2n(CCCn2ccnc2)c1=N	0.049	0.3	71*	78*	0.2
COC(=O)c1ccc(/C=N/NC(=O)CC(=O)NCC(C)C)cc1	0.0025	0.8	16	38	0.6
CCNc1nc(OC)nc(SCC(N)=O)n1	.	1.1	-10	-24	1.2
Nc1ccccc1Oc1ncc(C(F)(F)F)cc1Cl	0.2	0.3	72*	-20	1.2
O=C(CCn1c(=O)sc2ccccc21)NCc1ccccc1	1.2	0.2	80*	-90	1.9
O=C1CCCCC1C(Nc1ccc(Br)cc1)c1ccccc1 (stereo not drawn)	.	0.5	49	62*	0.4
CCOC(=O)c1nnn(-c2nc(OC)nc(N3CCCC3)n2)c1-c1ccccc1	.	0.3	68*	53*	0.5
Cc1onc(COc2ccccc2O)c1Br	-0.0064	0.3	73*	10	0.9
SMILES	Cav32 inh	CYP2C19 act	CYP2C19 inhib	CYP2C9 inh	CYP2C9 act
Nc1nc(Br)c2c(F)cccc2c1-c1ccc(F)cc1	-1.4	0.8	17	29	0.7
COc1cccc(Nc2nc(-c3ccc(O)cc3)cs2)c1	-1.8	0.5	49	82*	0.2
Cc1cccc(C)c1Oc1nc(-c2ccccc2)ncc1S(=O)(=O)c1ccccc1	-2	0.7	32	85*	0.2
COc1ccccc1Nc1nc(N)nc(CSc2ncccn2)n1	-0.47	0.9	15	-15	1.2
COCCSc1ccccc1C(=O)NCCCn1ccnc1	0.9	0.3	68*	33	0.7
Clc1ccc(-n2nnnc2-c2cnc(-c3ccncc3)nc2-c2cccs2)cc1	-2.6	.	.	.	.
Cc1noc(C)c1CSc1nc2ccccc2n1C	1.1	0.1	89*	62*	0.4
